These results are taken from PubChem BioAssay (NCATS).

Inconclusive results are not listed. Entries that show only a call come without a potency. Activity calls are given as the source filed them. The call rests on the fitted dose curve; in most records, active means well fitted curve in the direction sought with a large enough effect; inconclusive means small, poorly fitted or top-dose-only effect, or another doubt; inactive means no such curve, though single readings can be large; an effect the other way counts as inactive or inconclusive.

The nature of one test: qHTS Screen of the MIPE 4.0 Collection Against Ewings Sarcoma (TC32) (AID 1259256). Further: nearly all actives have a fitted effect of over 45% in size. Further: potency means the concentration at half of the fitted maximal effect. Conditions: TC32 Ewing sarcoma viability, CellTiter-Glo, 48 h; series mostly up to 45.8 µM. Put shortly: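 Compound titrations go onto adherent log-phase cells 4 h after seeding, incubate 48 h at 37C, then CellTiter-Glo luminescence reports viability relative to DMSO and cell-free controls.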
For orientation: Quantitative high-throughput screening tests each substance at several concentrations.
In the case of `O=C(C1CCCCC1)N1CC(=O)N2CCc3ccccc3C2C1` (centres undefined), the Potency result is “inactive”.

On to `Nc1nc2c(ncn2COC(CO)CO)c(=O)[nH]1`, for which the Potency entry was “inactive”.

On to `C[C@H]1c2cccc(O)c2C(O)=C2C(=O)[C@]3(O)C(O)=C(C(N)=O)C(=O)[C@@H](N(C)C)[C@@H]3[C@@H](O)[C@@H]21`, for which the Potency result is “inactive”.

Turning to `CC1COc2c(N3CCN(C)CC3)c(F)cc3c(=O)c(C(=O)O)cn1c23` (centres undefined), the Potency entry was “inactive”.

In the case of `NCCc1cnc[nH]1`, the Potency result was “inactive”.

As to `CC(C)(C)C(=O)Oc1ccc(S(=O)(=O)Nc2ccccc2C(=O)NCC(=O)O)cc1`, the Potency result is “inactive”.

On to `NC(CO)C(=O)NNCc1ccc(O)c(O)c1O` (centres undefined), for which the Potency is 26.4 µM (active).

Take `CN(Cc1cnc2nc(N)nc(N)c2n1)c1ccc(C(=O)N[C@@H](CCC(=O)O)C(=O)O)cc1`: the Potency was 0.0372 µM (active).

`CC1(CN2CCC(n3c(=O)[nH]c4ccccc43)CC2)OCc2ccccc2-n2cccc21` (centres undefined): the Potency is 14.8 µM (active).

On to `OCCN1CCN(CCCN2c3ccccc3Sc3ccc(C(F)(F)F)cc32)CC1`, for which the Potency is 23.5 µM (active).

Take `CCOC(=O)C(C)(C)Oc1ccc(Cl)cc1`: the Potency entry is “inactive”.

On to `O=c1[nH]cc(F)c(=O)[nH]1`, for which the Potency was 9.35 µM (active).

Turning to `CC(=O)OCC(CCn1cnc2cnc(N)nc21)COC(C)=O`, the Potency entry is “inactive”.

Regarding `Cc1cn([C@H]2C[C@H](N=[N+]=[N-])[C@@H](CO)O2)c(=O)[nH]c1=O`, the Potency result is “inactive”.

Take `O=C(c1ccc(OCCN2CCCCC2)cc1)c1c(-c2ccc(O)cc2)sc2cc(O)ccc12`: the Potency was 8.33 µM (active).

With `NC(=O)NO`, the Potency entry was “inactive”.

In the case of `CCCCc1oc2ccccc2c1C(=O)c1cc(I)c(OCCN(CC)CC)c(I)c1`, the Potency is 8.33 µM (active).

Consider `COc1cc2nc(N(C)CCCNC(=O)C3CCCO3)nc(N)c2cc1OC` (centres undefined), for which the Potency entry is “inactive”.

For the compound `COc1ccccc1OCCNCC(O)COc1cccc2[nH]c3ccccc3c12` (centres undefined), the Potency result was “inactive”.

For the compound `CC(C)Cc1ccc(C(C)C(=O)O)cc1` (centres undefined), the Potency result was “inactive”.

`Cc1ccccc1N1C(=O)c2cc(S(N)(=O)=O)c(Cl)cc2NC1C` (centres undefined): the Potency result is “inactive”.

With `CN(C)c1nc(N(C)C)nc(N(C)C)n1`, the Potency entry was “inactive”.

As for `CS(=O)(=O)Nc1ccc([N+](=O)[O-])cc1Oc1ccccc1`, the Potency is 14.8 µM (active).

A short description of the next test: qHTS assay to identify small molecule inhibitors of chordoma cells - UCH-1 (AID 1259355). Further: nearly all actives have a fitted effect of over 55% in size. Further: potency means the concentration at half of the fitted maximal effect. The following applies: UCH-1 chordoma viability, CellTiter-Glo, 48 h, combination, with auranofin plus four topoisomerase inhibitors; series mostly up to 46.1 µM. Summed up: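 A 48hr growth-inhibition format: each drug tested at 15 concentrations together with added auranofin, camptothecin, doxorubicin, rubitecan and topotecan, with cell viability quantified as CellTiter-Glo luminescence.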
For the compound `CCCNCC(O)COc1ccccc1C(=O)CCc1ccccc1` (centres undefined), the Potency result was “inactive”.

For the compound `Cc1cnc(C(=O)NCCc2ccc(S(=O)(=O)NC(=O)NC3CCCCC3)cc2)cn1`, the Potency entry was “inactive”.

In the case of `O=C(C1CCCCC1)N1CC(=O)N2CCc3ccccc3C2C1` (centres undefined), the Potency result is “inactive”.

As for `NC12CC3CC(CC(C3)C1)C2`, the Potency result is “inactive”.

Regarding `Nc1nc2c(ncn2COC(CO)CO)c(=O)[nH]1`, the Potency entry is “inactive”.

Consider `C[C@H]1c2cccc(O)c2C(O)=C2C(=O)[C@]3(O)C(O)=C(C(N)=O)C(=O)[C@@H](N(C)C)[C@@H]3[C@@H](O)[C@@H]21`, for which the Potency entry is “inactive”.

Consider `CC1COc2c(N3CCN(C)CC3)c(F)cc3c(=O)c(C(=O)O)cn1c23` (centres undefined), for which the Potency entry was “inactive”.

Regarding `NCCc1cnc[nH]1`, the Potency entry is “inactive”.

For `CC(C)(C)C(=O)Oc1ccc(S(=O)(=O)Nc2ccccc2C(=O)NCC(=O)O)cc1`, the Potency entry was “inactive”.

For the compound `NC(CO)C(=O)NNCc1ccc(O)c(O)c1O` (centres undefined), the Potency entry was “inactive”.

With `CC1(CN2CCC(n3c(=O)[nH]c4ccccc43)CC2)OCc2ccccc2-n2cccc21` (centres undefined), the Potency entry was “inactive”.

For `OCCN1CCN(CCCN2c3ccccc3Sc3ccc(C(F)(F)F)cc32)CC1`, the Potency is 31.6 µM (active).

For the compound `CN1C(C(=O)Nc2ccccn2)=C(O)c2ccccc2S1(=O)=O`, the Potency entry is “inactive”.

`CCOC(=O)C(C)(C)Oc1ccc(Cl)cc1`: the Potency entry is “inactive”.

For the compound `O=c1[nH]cc(F)c(=O)[nH]1`, the Potency result was “inactive”.

In the case of `CC(=O)OCC(CCn1cnc2cnc(N)nc21)COC(C)=O`, the Potency result was “inactive”.

Turning to `CCOC(=O)Nc1ccc(NCc2ccc(F)cc2)nc1N`, the Potency result is “inactive”.

With `Cc1cn([C@H]2C[C@H](N=[N+]=[N-])[C@@H](CO)O2)c(=O)[nH]c1=O`, the Potency entry is “inactive”.

With `O=C(c1ccc(OCCN2CCCCC2)cc1)c1c(-c2ccc(O)cc2)sc2cc(O)ccc12`, the Potency entry was “inactive”.

For the compound `NC(=O)NO`, the Potency entry was “inactive”.

As for `COc1ccccc1OCCNCC(O)COc1cccc2[nH]c3ccccc3c12` (centres undefined), the Potency entry is “inactive”.

As for `CC(C)Cc1ccc(C(C)C(=O)O)cc1` (centres undefined), the Potency entry was “inactive”.

Consider `CN(C)c1nc(N(C)C)nc(N(C)C)n1`, for which the Potency entry is “inactive”.

Consider `CS(=O)(=O)Nc1ccc([N+](=O)[O-])cc1Oc1ccccc1`, for which the Potency result is “inactive”.

A short description of the next test: qHTS assay to identify small molecule inhibitors of chordoma cells - UCH-2 (AID 1259356). Conditions: UCH-2 chordoma viability, CellTiter-Glo ATP luminescence, 48 h; series mostly up to 46.1 µM.
For `CCCNCC(O)COc1ccccc1C(=O)CCc1ccccc1` (centres undefined), the result was inactive.

With `O=C(C1CCCCC1)N1CC(=O)N2CCc3ccccc3C2C1` (centres undefined), the call was inactive.

Consider `Nc1nc2c(ncn2COC(CO)CO)c(=O)[nH]1`, for which the call was inactive.

In the case of `C[C@H]1c2cccc(O)c2C(O)=C2C(=O)[C@]3(O)C(O)=C(C(N)=O)C(=O)[C@@H](N(C)C)[C@@H]3[C@@H](O)[C@@H]21`, the compound was classed as inactive.

As to `NCCc1cnc[nH]1`, the call was inactive.

Turning to `NC(CO)C(=O)NNCc1ccc(O)c(O)c1O` (centres undefined), the compound was called inactive.

Regarding `CN(Cc1cnc2nc(N)nc(N)c2n1)c1ccc(C(=O)N[C@@H](CCC(=O)O)C(=O)O)cc1`, the result was inactive.

For `CC1(CN2CCC(n3c(=O)[nH]c4ccccc43)CC2)OCc2ccccc2-n2cccc21` (centres undefined), the compound was classed as inactive.

With `CC(=O)OCC(CCn1cnc2cnc(N)nc21)COC(C)=O`, the compound was called inactive.

Turning to `Cc1cn([C@H]2C[C@H](N=[N+]=[N-])[C@@H](CO)O2)c(=O)[nH]c1=O`, the compound was classed as inactive.

As for `O=C(c1ccc(OCCN2CCCCC2)cc1)c1c(-c2ccc(O)cc2)sc2cc(O)ccc12`, the outcome was inactive.

Regarding `CCCCc1oc2ccccc2c1C(=O)c1cc(I)c(OCCN(CC)CC)c(I)c1`, the compound was called inactive.

For `COc1ccccc1OCCNCC(O)COc1cccc2[nH]c3ccccc3c12` (centres undefined), the call was inactive.

Take `CC(C)Cc1ccc(C(C)C(=O)O)cc1` (centres undefined): the outcome was inactive.

As for `CN(C)c1nc(N(C)C)nc(N(C)C)n1`, the result was inactive.

`CS(=O)(=O)Nc1ccc([N+](=O)[O-])cc1Oc1ccccc1`: the call was inactive.

For the compound `OCCN(CCO)c1nc(N2CCCCC2)c2nc(N(CCO)CCO)nc(N3CCCCC3)c2n1`, the call was inactive.
